{
  "source": "PubChem BioAssay AID1347076",
  "about": "(National Center for Advancing Translational Sciences (NCATS), 2019)",
  "note": "The whole screen tested about 400,000 compounds, of which about 13,000 (3.2%) were called active. Not shown: some 18% with an inconclusive outcome. The sample holds actives, similar compounds and a random draw of the others, so the mix is not that of the screen. Values without a mark were called inactive. The call rests on the fitted dose curve; in most records, active means well fitted cell-killing curve with a large enough effect; inconclusive means small, poorly fitted or top-dose-only effect, or effect the other way; inactive means flat fitted curve, though single readings scatter.",
  "data": [
    {"assay": "qHTS assay for MDR1-selective chemotherapeutics: Primary screen using the drug-selected MDR subline cells KB-V1; further: nearly all actives have a fitted effect of over 60% in size; further: potency means the concentration at half of the fitted maximal effect; on activity change, negative = cytotoxicity: on the % scale 0 is the no-effect control and ±100 the full control effect", "settings": "KB-V1 MDR cells viability, CellTiter-Glo, 72 h; series mostly up to 46.1 µM; activity change, negative = cytotoxicity: at the top concentration", "outline": "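Readout: CellTiter-Glo luminescence, 10 min after addition. Cells: KB-V1 MDR subline, 72 h at 37 degrees C with compound. Analysis: corrected, normalized data fitted to concentration-effect curves.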", "units": {"activity change, negative = cytotoxicity": "%"}, "values": [
      {"compound": "CCNC(=O)C1(C)CCCN(Cc2noc(-c3ccccc3OC)n2)C1", "note": "(configuration not stated)", "activity change, negative = cytotoxicity": -12.7},
      {"compound": "Cc1ccc2nc(N3CCN(C(=O)c4ccco4)CC3)sc2c1", "activity change, negative = cytotoxicity": -4.81},
      {"compound": "CC(=O)Nc1cccc(-c2ccnc3c2CC(C)(C(=O)NCc2ccccc2)O3)c1", "note": "(configuration not stated)", "Potency": "16.4 µM (active)"},
      {"compound": "COc1ccc(C(=O)OCC(=O)c2ccc(C)c(S(=O)(=O)N3CCOCC3)c2)cc1OC", "activity change, negative = cytotoxicity": -25.9},
      {"compound": "CC1(C)Cc2c(C#N)c(SCc3nc4ccccc4[nH]3)nc(N3CCOCC3)c2CO1", "Potency": "9.2 µM (active)"},
      {"compound": "Cc1ccc(N2CCN(C(=S)Nc3cc(C)ccn3)CC2)cc1", "activity change, negative = cytotoxicity": 0},
      {"compound": "COc1cccc(C(=O)OCC(=O)c2[nH]c(C)c(C(C)=O)c2C)c1", "activity change, negative = cytotoxicity": -9.26},
      {"compound": "Cc1nnc(C)n1-c1ccc(C(=O)Nc2cccc(Br)c2)cc1", "activity change, negative = cytotoxicity": 7.83},
      {"compound": "CC(=O)NC1=NN(C(C)=O)C(C)(CCS(=O)(=O)c2ccc(Cl)c(Cl)c2)S1", "note": "(configuration not stated)", "activity change, negative = cytotoxicity": -0.186},
      {"compound": "O=S(=O)(c1cccc(C(F)(F)F)c1)N1CCN(c2nc(-c3cccs3)nc3ccccc23)CC1", "activity change, negative = cytotoxicity": -1.66},
      {"compound": "CCCCc1ccc(S(=O)(=O)NC(=O)C2(C)CCN2C(=O)c2c(C)noc2C)cc1", "note": "(configuration not stated)", "activity change, negative = cytotoxicity": -17.6},
      {"compound": "Cc1cccc(NC(=O)N(Cc2cc3cc(C)cc(C)c3[nH]c2=O)CC2COCCO2)c1", "note": "(configuration not stated)", "activity change, negative = cytotoxicity": 6.39},
      {"compound": "COc1ccc(OCCNC(=O)c2cc(C3CC3)nc3c2cnn3C(C)C)cc1", "Potency": "8.2 µM (active)"},
      {"compound": "COC(=O)[C@@]1(Cc2ccc(F)cc2)[C@H]2c3cc(C(=O)N(C)C)n(CCc4c[nH]c5ccc(OC)cc45)c3C[C@H]2CN1C(=O)c1ccccc1", "Potency": "18.4 µM (active)"},
      {"compound": "CC(=O)c1nn(-c2ccccc2)c(=Nc2ccccc2)cc1C", "activity change, negative = cytotoxicity": 0.939},
      {"compound": "Cc1nn(-c2ccccc2)c(Cl)c1/C=C/C(=O)c1ccc(O)cc1", "Potency": "20.6 µM (active)"},
      {"compound": "Cc1cc2nc(NC(=O)c3ccc(S(=O)(=O)N4CCOCC4)cc3)sc2cc1C", "activity change, negative = cytotoxicity": 0},
      {"compound": "CC1CCCN(CC(O)COCc2ccccc2)C1", "note": "(configuration not stated)", "activity change, negative = cytotoxicity": 6.78},
      {"compound": "COc1ccc(Nc2cc(C(=O)NCCCN(C)c3ccccc3)c3ccccc3n2)c(OC)c1", "activity change, negative = cytotoxicity": 3.15},
      {"compound": "COc1ccc(S(=O)(=O)N2CCN(CC(=O)N3c4ccccc4CC3C)CC2)cc1OC", "note": "(configuration not stated)", "activity change, negative = cytotoxicity": -22.6},
      {"compound": "COC(=O)c1ccc(C(=O)OC)c(NC(=S)N2CCN(c3cc(Cl)ccc3C)CC2)c1", "Potency": "20.6 µM (active)"},
      {"compound": "c1ccc2c(c1)nnn2-c1ccncc1", "activity change, negative = cytotoxicity": 0.884},
      {"compound": "O=C1NC[C@H](CCCCN2C[C@H](Cc3ccc(O)cc3)N(CCc3ccccc3)C(=O)C2=O)N(CCc2ccccc2)C1=O", "activity change, negative = cytotoxicity": 1.54},
      {"compound": "Cc1cccc(C(=O)N2CCc3cc(CNC(=O)Cc4ccc(F)cc4)ccc32)c1", "activity change, negative = cytotoxicity": 3.15},
      {"compound": "COc1ccc(NC(C(=O)Nc2cccc(C(C)=O)c2)c2ccccc2)cc1", "note": "(configuration not stated)", "Potency": "4.61 µM (active)"},
      {"compound": "O=S(=O)(Nc1ccc2nc(N3CCOCC3)sc2c1)c1ccccc1", "activity change, negative = cytotoxicity": -27.7},
      {"compound": "CN(Cc1cnccn1)C(=O)c1cc(COc2cccc(C(F)(F)F)c2)on1", "activity change, negative = cytotoxicity": -13.2},
      {"compound": "O=C(OCC(=O)N1CCCCCC1)c1ccc(Br)c(S(=O)(=O)N2CCOCC2)c1", "activity change, negative = cytotoxicity": -25},
      {"compound": "COc1ccc2c(c1)C=C(C(=O)NCc1cc(Br)ccc1OC)CO2", "activity change, negative = cytotoxicity": 7.07},
      {"compound": "COC(=O)c1cc(C(=O)OC)cc(N2C(=O)CC(N3CCN(c4ccccc4)CC3)C2=O)c1", "note": "(configuration not stated)", "activity change, negative = cytotoxicity": 0.274},
      {"compound": "Cc1cccc(C)c1NC(=O)C(c1cccc(F)c1)N1CCN(C)CC1", "note": "(configuration not stated)", "activity change, negative = cytotoxicity": -8.73},
      {"compound": "CCOC(=O)C1=CC[C@@H](c2ccccc2)N(S(=O)(=O)c2ccc(C)cc2)[C@H]1c1ccc(CC)cc1", "activity change, negative = cytotoxicity": -16.3},
      {"compound": "O=C(Nc1cnn(Cc2ccc(Cl)cc2)c1)C1CCCC1", "Potency": "20.6 µM (active)"},
      {"compound": "COc1cccc(CNC(=O)c2cccnc2Sc2ccc(Cl)cc2)c1", "activity change, negative = cytotoxicity": 18.3},
      {"compound": "Cc1ccc(C(=O)c2coc3ccc(O)c(CN(C)C)c23)cc1", "activity change, negative = cytotoxicity": 6.06},
      {"compound": "O=C(Nc1cccn(Cc2ccccc2Cl)c1=O)NC1CCCCC1", "activity change, negative = cytotoxicity": -3.85},
      {"compound": "COc1ccc(C2CC(c3cccs3)=NN2C(=O)CCC(=O)O)cc1OC", "note": "(configuration not stated)", "activity change, negative = cytotoxicity": 13.5},
      {"compound": "CC(=O)Nc1ccc(SC[C@H](Cc2ccccc2)N2CC[C@@H](C)CCC2=O)cc1", "activity change, negative = cytotoxicity": 0.636},
      {"compound": "CCCCc1c(-c2ccc(Cl)cc2)ncn1CCc1ccccc1OC", "Potency": "13 µM (active)"},
      {"compound": "CC1=C(C(=O)NC2CC(C)(C)Cc3c2cnn3-c2ccc(C)cc2)OCCO1", "note": "(configuration not stated)", "activity change, negative = cytotoxicity": -14.9},
      {"compound": "COc1ccc(CN2C(=O)C(CC(=O)NCc3cccc4ccccc34)CC(C(=O)N3CCOCC3)=C2C)cc1", "note": "(configuration not stated)", "activity change, negative = cytotoxicity": 4.5},
      {"compound": "C[C@@H]1CC2=C(C(=O)OC(C)(C)O2)[C@@H](C2CC2)O1", "activity change, negative = cytotoxicity": 0},
      {"compound": "COCCCNC(NC(=O)c1ccc(C)cc1)C(Cl)(Cl)Cl", "note": "(configuration not stated)", "Potency": "20.6 µM (active)"},
      {"compound": "Cc1cc(C)c2sc(NC(=O)c3ccc(S(=O)(=O)N4CCCC4)cc3)nc2c1", "activity change, negative = cytotoxicity": 0},
      {"compound": "Cc1cccc(NC(=O)C2CCN(C(=O)NC3CCCCC3)CC2)c1", "activity change, negative = cytotoxicity": -27.3},
      {"compound": "CC1=C(C(=O)N(C(C)C)C(C)C)CC(CC(=O)NCC2CCCCC2)C(=O)N1Cc1ccccc1", "note": "(configuration not stated)", "activity change, negative = cytotoxicity": -6.01},
      {"compound": "CSc1ncc(Sc2ccccc2)c(C(=O)O)n1", "activity change, negative = cytotoxicity": 0},
      {"compound": "Nc1cc(=O)n(Cc2ccccc2)c(=O)n1Cc1ccccc1", "Potency": "18.4 µM (active)"},
      {"compound": "CCC(C)(C)n1nnnc1CN1CCN(c2nc3ccc(C)cc3cc2C#N)CC1", "Potency": "23.1 µM (active)"},
      {"compound": "COc1ccc(CNC(=O)CCn2cccc2)cc1", "activity change, negative = cytotoxicity": 5.31},
      {"compound": "CC1(C(=O)Nc2cccc(Oc3ccccc3)c2)CCN1Cc1ccccc1Cl", "note": "(configuration not stated)", "activity change, negative = cytotoxicity": -7.82},
      {"compound": "O=C(NCc1cccnc1)c1ccc2nc([C@@H]3O[C@H](CO)[C@H](O)[C@H](O)[C@H]3O)[nH]c2c1", "activity change, negative = cytotoxicity": -1.88},
      {"compound": "COC(=O)Cc1[nH]n(-c2nc3ccccc3s2)c(=O)c1C(C)=Nc1ccc(OC)cc1", "Potency": "9.2 µM (active)"},
      {"compound": "COC(=O)[C@]12CCCCC=C1N(Cc1ccc3c(c1)OCO3)C(=O)[C@H](CC(=O)NCc1cccs1)C2", "activity change, negative = cytotoxicity": -26.6},
      {"compound": "CCCNC(=O)c1ccccc1NC(=O)CSCc1ccc(OC)cc1", "activity change, negative = cytotoxicity": -14.4},
      {"compound": "CCCCCCN1C[C@@H](O)[C@H](n2cc(COC(=O)c3ccccc3)nn2)C[C@@H]1c1ccc(Cl)cc1", "activity change, negative = cytotoxicity": -19.6},
      {"compound": "CSc1nc(N(C)NC(=O)c2cccc(C)c2)c2ccccc2n1", "Potency": "0.206 µM (active)"},
      {"compound": "O=C(Nc1ccc(Cl)cn1)c1ccccc1-c1ccccc1", "activity change, negative = cytotoxicity": -17.1},
      {"compound": "CC(C)(C)c1ccc(C(=O)C[N+]2(C)CCCc3ccccc32)cc1", "note": "(configuration not stated)", "activity change, negative = cytotoxicity": 0.231},
      {"compound": "O=C1CC2(CCCCC2)Oc2ccc(OCC(=O)N3CCOCC3)cc21", "Potency": "11.6 µM (active)"},
      {"compound": "COc1cc(C(C)=O)ccc1OC(C)C(=O)Nc1ccc(S(=O)(=O)N2CCCC2)cc1", "note": "(configuration not stated)", "activity change, negative = cytotoxicity": 0},
      {"compound": "COCCCN1C(=O)C(CC(=O)NCc2cccs2)CC(C(=O)N2CCOCC2)=C1C", "note": "(configuration not stated)", "activity change, negative = cytotoxicity": 0}
    ]}
  ]
}
